Common to all, as to experiment: NCI-60 one-dose screen, 48 h (100 = growth as untreated, 0 = no growth, -100 = all killed)
Holding throughout (conditions): 10 µM unless noted

Test [1] has as its system T-47D breast.
The test system of test [2] is BT-549 breast.
In test [3] the test system is MDA-MB-435 melanoma.
Test [4] relates to SW-620 colon.
The subject of test [5] is MCF7 breast.
The subject of test [6] is HCT-116 colon.
The test system of test [7] is HCC-2998 colon.
Test [8] relates to KM12 colon.

About 83,000 compounds went through this panel and 20% of them were active in at least one assay; those are over-represented in the sample as a whole.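 Treatment: one concentration, 48 hours, 96-well format. Scoring: percent growth, with anything below 10 considered active.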 Values without a mark were called inactive. Calls of active or inactive are those of the source.

Regarding `CC(=O)O[C@H]1CC[C@@]2(C)C(=CC[C@@H]3[C@@H]2CC[C@]2(C)C(c4cccnc4)=CC[C@@H]32)C1`, the growth in test [1] was 47.2%; in test [2], 63.4%; in test [3], 34.5%; in test [4], 76.4%; in test [5], 46%; in test [6], 54.1%. Also, the growth is 65.1% in test [7] and 53.7% in test [8].

With `OCCN1CCN(CCCN2c3ccccc3Sc3ccc(C(F)(F)F)cc32)CC1`, the growth was 54.5% in test [1]; 53% in test [2]; -46.1% (active) in test [3]; -31.2% (active) in test [4]; 18.3% in test [5]; 2.28% (active) in test [6]. Besides, the growth in test [7] is -83.2% (active); in test [8] it was 9.9% (active).

Regarding `CC(=O)c1ccccc1NC(=O)C(C)(c1ccccc1)c1ccccc1`, the growth in test [1] was 67.7%; in test [2], 75.7%; in test [3], 98.6%; in test [4], 93.4%; in test [5], 102%; in test [6], 42.1%. For the same compound, the values for the growth in test [7] and in test [8] were 108% and 85%, respectively.

With `COC(=O)CC1=C(c2ccc([N+](=O)[O-])cc2)CCC1=O`, the growth is 101% in test [1]; 110% in test [2]; 105% in test [3]; 101% in test [4]; 104% in test [5]; 112% in test [6]. Moreover, the growth is 109% in test [7] and 107% in test [8].

Turning to `C[N+]1(C)C2CC[C@@H]1CC(OC(=O)C(O)c1ccccc1)C2` (stereo partly drawn), the growth in test [1] is 109%; in test [2], 99.6%; in test [3], 99.1%; in test [4] it was 109%; in test [5] it was 106%; in test [6], 102%. The results for the growth in test [7] and in test [8] were 96.6% and 109%, respectively.

For the compound `NC(=O)NC1(C(=O)O)CCCC1`, the growth in test [1] was 93.6%; in test [2], 111%; in test [3], 107%; in test [4] it was 109%; in test [5], 98.9%; in test [6], 115%. Besides, the figures for the growth in test [7] and in test [8] were 108% and 107%, respectively.

In the case of `N#CC1c2ccccc2C=CN1C(=O)N(c1ccccc1)c1ccccc1` (stereo not drawn), the growth in test [1] is -1.33% (active); in test [2], 74.1%; in test [3], 58.7%; in test [4], 21.8%; in test [5], 49.9%; in test [6] it was 26.5%. The values for the growth in test [7] and in test [8] were 96.8% and 102%, respectively.

For the compound `Cc1n(Cc2ccc3ccccc3c2)c2ccccc2[n+]1Cc1ccc2ccccc2c1`, the growth was -3.2% (active) in test [1]; -79.7% (active) in test [2]; -72.8% (active) in test [3]; -60.7% (active) in test [4]; -70.9% (active) in test [5]; -91% (active) in test [6]. Moreover, the growth in test [7] was -87% (active); in test [8], -77.7% (active).

In the case of `COc1ccc(C2=NN(C=O)C(c3cccc(Nc4ccnc5cc(Cl)ccc45)c3)C2)cc1` (stereo not drawn), the growth in test [1] was 25.1%; in test [2] it was 1.59% (active); in test [3] it was 11.7%; in test [4] it was 24.8%; in test [5], 15.7%; in test [6] it was 12%. Also, the growth was 57.8% in test [7] and 27.4% in test [8].

For the compound `CC1=C([Se]CC(OC(=O)[C@@H](CSSC(C)(C)C)NC(=O)C(C)(C)C)C(=O)NCCCCCC(=O)OCc2ccccc2)C(=O)c2ccccc2C1=O` (stereo partly drawn), the growth was 17.9% in test [1]; -64.2% (active) in test [2]; 14.2% in test [3]; 9.84% (active) in test [4]; 30.3% in test [5]; -18% (active) in test [6]. Also, the values for the growth in test [7] and in test [8] were -63.9% (active) and 6.76% (active), respectively.

Take `C=C1CC[C@@H]2[C@](C)(COC(C)=O)[C@H](OC(C)=O)CC[C@@]2(C)[C@@H]1CC(NCc1ccccc1)C1=CCOC1=O` (stereo partly drawn): the growth in test [1] is 14.2%; in test [2], 28.1%; in test [3], 27.9%; in test [4], 47.3%; in test [5], 29.8%; in test [6] it was 42.3%. Moreover, the growth was 93.7% in test [7] and 39.1% in test [8].

Regarding `COc1ccc2nc(-c3ccc(Cl)cc3)cc(-c3nnc(SCC(=O)Nc4ccc(C(C)=O)cc4)n3-c3ccccc3)c2c1`, the growth in test [1] was 87.2%; in test [2], 87.5%; in test [3], 100%; in test [4], 108%; in test [5] it was 100%; in test [6], 100%. Also, the growth is 97.7% in test [7] and 95.3% in test [8].

Turning to `Cc1ccc(NC(=O)c2sc3nc4c(cc3c2N)C(=O)CCC4)cc1`, the growth in test [1] is 94.7%; in test [2], 86.4%; in test [3] it was 14.6%; in test [4], 67%; in test [5], 67.7%; in test [6] it was 91.7%. In addition, the growth is 80.2% in test [7] and 56.7% in test [8].

Consider `COc1cc(/C=N/OC(=O)Nc2ccccc2)cc(OC)c1OC`, for which the growth in test [1] is 100%; in test [2], 105%; in test [3], 124%; in test [4], 108%; in test [5], 108%; in test [6] it was 94.3%. The results for the growth in test [7] and in test [8] were 106% and 113%, respectively.

Consider `CC[C@@H](C)/C=C(C)/C=C/C(=O)c1c(O)c(-c2ccc(O)cc2)cn(OC2CC(=O)CCC(C)OC(=O)CC2O)c1=O` (stereo partly drawn), for which the growth was 25.8% in test [1]; 14.6% in test [2]; 12.4% in test [3]; 22.9% in test [4]; 21.7% in test [5]; 18.5% in test [6]. In addition, the growth is 8.22% (active) in test [7] and 19.8% in test [8].

Consider `N#Cc1c(-c2ccccc2)cc(-c2ccccc2)n(CCCCCCC(=O)O)c1=O`, for which the growth in test [1] is 91.1%; in test [2] it was 101%; in test [3], 102%; in test [4], 103%; in test [5], 67.9%; in test [6], 98.5%. For the same compound, the growth in test [7] is 111%; in test [8], 98.9%.

Values taken from PubChem BioAssay (NCI).
